Among all 2,300 compounds or so, about 1,200 (52%) were called active. So high a share suggests a set chosen from earlier hits. This is one part of the list. Potency and affinity values are given separately. A number with no mark means an inactive call. How the calls were made is not given here.
test: mammalian cell cytotoxicity, dose response, cytotoxicity control for M. tuberculosis inhibitor project (AID 435019); details: cytotoxicity counter-screen; series mostly up to 40 µM; viability: at the top concentration;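 further: 0% = background wells and 100% = vehicle-treated cells; lower values mean fewer viable cells so more cytotoxicity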

In order of rising “viability” value:
1. Cn1c(=O)n(Cc2ccccc2)c(=O)c2c1nc1n2CCCN1C1CCCCC1  80%
2. CCOC(=O)c1ccc(Oc2nc(NC(C)(C)C)nc(N(C)C)n2)cc1  80.1%
3. O=C(Nc1cccc(C(F)(F)F)c1)c1ccc2nc(-c3ccco3)c(-c3ccco3)nc2c1  80.1%
4. CCOC(=O)c1ccc(N=Cc2c(O)c3ccccc3oc2=O)cc1  80.2%
5. Cc1ccc2c(c1)nnn2C1CCN(CC(=O)N2CCN(c3ccc(F)cc3)CC2)CC1  80.5%
6. Cc1c(Cl)c([N+](=O)[O-])nn1Cc1ccc(C(=O)N/N=C\c2cccc(Br)c2)o1  80.6%
7. CC(OC(=O)c1cc(Cl)ccc1[N+](=O)[O-])C(=O)NC(C)c1ccc(F)cc1 (stereo not drawn)  80.7%
8. COC(=O)Cc1ccc(NC(=S)Nc2ccccn2)cc1  81.1%
9. CCOc1cc(/C=N/Nc2nc(Nc3ccccc3)nc(N3CCCCC3)n2)ccc1OCC(=O)O  81.1%
10. CN(c1ccccc1)S(=O)(=O)c1cccc(C(=O)NCc2ccccc2CN2CCCC2)c1  81.2%
11. c1ccc2nc(-c3ccc(-n4ccnc4)cc3)ccc2c1  81.5%
12. O=C(c1cc2ccccc2o1)N1CCN(S(=O)(=O)c2ccc(Cl)s2)CC1  81.6%
13. CC(C)(C)c1ccc(OCCC(=O)OCC(=O)NC(=O)NC2CCCC2)cc1  81.8%
14. Nc1ccc(N=Nc2ccccc2)c2cccnc12  81.9%
15. COc1ccc(-c2cc(C3CCN(C(=O)OC(C)(C)C)CC3)[nH]n2)cc1  81.9%
16. Cc1cc(/C=C(/C#N)c2cccc(F)c2)c(C)n1-c1cccnc1  82.3%
17. CCOC(=O)c1sc2ncnc(NCC(c3cccs3)N(C)C)c2c1C (stereo not drawn)  82.4%
18. CCc1ccc(/C(C)=N/Nc2cc(Cl)nc(C)n2)cc1  82.6%
19. CN(C)S(=O)(=O)c1cccc(NC(=O)CCc2nc3sc4c(c3c(=O)[nH]2)CCCC4)c1  82.9%
20. COc1ccc(-c2oc3cccnc3c2/C=C/c2ccc(OC)c(OC)c2)cc1  82.9%
21. Cc1cc(C(=O)N/N=C/c2ccc(-c3ccc([N+](=O)[O-])cc3Cl)o2)n[nH]1  83%
22. COc1ccc(NC(=O)C2C3C=CC(O3)C2C(=O)NCc2cccnc2)cc1 (stereo not drawn)  83.1%
23. CCOC(=O)c1nn(-c2ccc(C)c(C)c2)cc1O  83.7%
24. CCOC(=O)c1cc(-c2ccc(N3CCOCC3)cc2)nn1-c1ccccc1  83.8%
25. COc1ccc(C(=O)OCCNC(=O)c2c(Cl)nc3ccccn23)cc1  83.8%
26. COc1cc2[nH]c(Cl)c([N+](=O)[O-])c2cc1OC  83.9%
27. COc1ccc(NC(=O)ON=C2c3ccccc3-c3ccccc32)cc1  84.1%
28. CCOC(=O)c1sc2nc3n(c(=O)c2c1C)CCC(C)CC3 (stereo not drawn)  84.2%
29. COc1ccc2c(c1)[C@@H]1[C@H](CO2)[C@H](c2ccccc2)[C@]2(C)C(=O)Nc3ccc(C)cc3C(=O)N12  84.9%
30. CCOC(=O)c1sc(C)c2c(=O)n(CC(=O)c3ccc(Br)cc3)nnc12  85%
31. O=C1CC(Nc2ccc3ccccc3c2)C(=O)N1Cc1ccccc1 (stereo not drawn)  85.1%
32. CCOC(=O)c1c(-c2ccc(OC)cc2)csc1NC(=O)CNCc1ccco1  85.1%
33. CCCCCc1ccc(-c2cn(Cc3cccc(OC)c3)nn2)cc1  85.2%
34. CC(=O)Oc1ccc(/C=N\NC(=O)c2cc3c(ccc4ccccc43)o2)cc1  85.8%
35. Cc1cc(OCc2nc3ccccc3s2)ccc1N  85.9%
36. CCn1cc(Br)c(C(=O)Nc2ccc(C(=O)OC(C)C)cc2)n1  86.2%
37. CCc1nnc(NC(=O)CN2CCN(c3nc(-c4ccccc4)cs3)CC2)s1  86.4%
38. C/C(=N/Nc1ccnc2cc(Cl)ccc12)c1ccc(O)cc1  86.5%
39. CC1CCN(C(=O)C2CCN(c3nnc(-n4cccc4)s3)CC2)CC1  86.7%
40. Cc1c(C(=O)Oc2cccc3ccccc23)cnn1-c1ccccc1  86.8%
41. C/C(O)=C\c1nc2ccccc2oc1=O  87%
42. CCOC(=O)CSc1ncc(OC)c(Sc2ccc(OC)cc2)n1  87.2%
43. COCc1nnc(NC(=O)C2CC(=O)N(c3ccc(C)c(Cl)c3)C2)s1 (stereo not drawn)  87.4%
44. NC(N)=Nc1nc(-c2ccccc2)c2ccccc2n1  87.4%
45. c1ccc(CCN2CN=C(Nc3nc4ccccc4o3)NC2)cc1  87.5%
46. CS(=O)(=O)c1ncc(Cl)c(C(=O)Nc2ccc(OC(F)F)cc2)n1  87.7%
47. CC(=NCc1ccc2c(c1)OCO2)C1=C(O)c2ccccc2C1=O  87.7%
48. Cc1ccc(NC(=O)C2=C(O)CCn3c2nc2ccccc23)cc1  87.9%
49. CCCC(=O)OCCNc1cc(SCCC(=O)OC)c2nonc2c1[N+](=O)[O-]  88.2%
50. Nc1cc(=O)[nH]c(SCc2csc(-c3ccccc3)n2)n1  88.7%
51. CCOc1ccc(NCc2cccn2-c2nnc(N3CCC(C(=O)NCCCN4C(C)CCCC4C)CC3)s2)cc1 (stereo not drawn)  89.3%
52. COC(=O)[C@@H](NC(=O)c1cc(COc2cncc(Cl)c2)on1)c1ccccc1  89.5%
53. CCCCOc1ccc(C(=O)Oc2ccc(C)nc2)cc1  89.5%
54. Nc1cccc(-c2cc3ccccc3oc2=O)c1  89.7%
55. Cc1ccc(-c2c[n+](CC(=O)N3c4ccccc4Sc4ccccc43)c3n2CCC3)cc1  89.8%
56. N#Cc1ccc(CN2CCN(CC(=O)NCCc3ccc(Cl)cc3Cl)CC2)cc1  90.2%
57. CCOC(=O)c1ccc(N=Cc2nc3ccccc3n2C)cc1  90.3%
58. CCCOc1cccc(C(=O)NC(=S)Nc2ccc(N3CCN(C)CC3)cc2)c1  90.3%
59. Nc1ccc(C(=O)OCCCc2nc3cc4ccccc4cc3[nH]2)cc1  90.5%
60. CCOc1cc(C=O)cc(N=Nc2cccc([N+](=O)[O-])c2)c1O  90.6%
61. CCOC(=O)CNC(=O)C(Cc1ccccc1)NC(=O)OCc1ccccc1 (stereo not drawn)  90.7%
62. CCOC(=O)/C(=N\Nc1ccc(Br)cc1)N1CC(C)OC(C)C1 (stereo not drawn)  90.9%
63. CCN(Cc1ccncc1)Cc1nc(-c2ccc(C(=O)OC)cc2)no1  91%
64. C/C(CC(=O)Nc1ccc(C)c(Cl)c1)=N\NC(=O)Cc1cnc(N)s1  91.1%
65. COc1ccccc1NC(=O)C(C)OC(=O)/C=C/c1ccc2ccccc2n1 (stereo not drawn)  91.6%
66. CN1C(=O)N(C)c2ccc(C=O)c3cccc1c23  91.8%
67. COC(=O)C1C(O)C(C)C(O)C(C)/C=C\C=C(/C)C(=O)Nc2c(C)c(OC(C)=O)c3c(c2O)C(=O)C(C)=C2OCOC(=C23)/C(C)=C/C(C)(O)C(O)C(C)C1O (stereo not drawn)  91.8%
68. Cn1nnc(NC(=S)NC(=O)c2ccc(-c3ccc(Br)cc3)o2)n1  92.3%
69. N#Cc1cccc(NC(=O)N2CCC(c3nc4c(nnn4Cc4cccc(Cl)c4)c(=O)[nH]3)CC2)c1  92.3%
70. Cc1ccc(C)c(NNC(N)=S)c1  92.3%
71. C#CCOC(=O)/C(=C/C=C/c1ccccc1)NC(=O)c1ccccc1  92.6%
72. O=C(CSc1nc2ccccc2c(=O)[nH]1)NCc1ccc(Cl)cc1  93%
73. O=C(OCn1nnc2ccccc2c1=O)C1CCCCC1  93.7%
74. COc1ccc(CCNc2cc(-c3ccccc3)nc3ncnn23)cc1  93.8%
75. Cn1c(=O)c2cc(NCc3ccccc3)nnc2n(C)c1=O  94%
76. CC(C)c1ccc2[nH]c(O)c(N=NC(=O)c3ccc(CSc4nncn4C)cc3)c2c1  94.1%
77. O=c1oc2ccccc2c(Nc2ccccc2O)c1[N+](=O)[O-]  94.4%
78. Nc1cnccc1C(=O)O  94.5%
79. CCOc1ccc2nc(/N=C/c3nc(-c4ccccc4)oc3O)sc2c1  94.5%
80. O=C(COC(=O)C1=COCCO1)Nc1cccc(Oc2ccccc2)c1  94.6%
81. Cc1ccc(-c2nnc(C)c(N3CCCC3)n2)cc1  94.6%
82. Clc1cc(Cl)cc(Nc2ncn[nH]2)c1  94.7%
83. CC(OC(=O)CCN=C1NS(=O)(=O)c2ccccc21)C(=O)Nc1ccc(F)c(F)c1F (stereo not drawn)  94.8%
84. CC(C)NC(=O)c1onc(CSc2ccc(F)c(F)c2)c1C(=O)O  95%
85. O=C(N/N=C\c1ccc[nH]1)c1cncc(Br)c1  95.1%
86. CC(=O)c1cccc(NC(=S)NC2CCCCCCC2)c1  95.3%
87. CN1CCC(=NNC(=O)C(=O)Nc2ccccc2F)CC1  96%
88. CCSCc1nnc(SCC(=O)Nc2cccc(SC)c2)n1C  96.1%
89. Cc1ccc(C(=O)N/C(=C/c2ccco2)C(=O)OCN2C(=O)c3ccccc3C2=O)cc1  96.3%
90. COC(=O)CCCCC1SCC(NC(=O)c2ccccc2)C1=O (stereo not drawn)  96.3%
91. COc1ccc(SN=C2C(C)=CC(=O)C=C2C)cc1  96.5%
92. CN1[C@@H]2CC[C@H]1CC(OC(=O)[C@H](CO)c1ccccc1)C2 (stereo partly drawn)  96.7%
93. NC(=S)NNc1ccc(Cl)c(Cl)c1  96.9%
94. CCCCc1ccc(NC=C2C(=O)OC3(CCCCC3)OC2=O)cc1  97.2%
95. CCCC(O)(CCC)C(=O)NNc1ccc(C)cc1  97.4%
96. O=c1c2c(nc3nc(NCc4ccc(Cl)cc4)[nH]n13)CCC2  97.4%
97. CCOC(=O)Cn1nc(-c2ccccc2)nc1-c1ccccc1  97.6%
98. Cc1ccc(C)c(NC(CC(=O)c2ccccc2)C(=O)OCC(=O)c2cccs2)c1 (stereo not drawn)  98.3%
99. C=CC[N@@+]12CC[C@]34c5ccccc5N5/C=C6\C7N(/C=C(\C53)[C@@H](C[C@@H]41)/C(=C/CO)C2)c1ccccc1[C@@]71CC[N@@+]2(CC=C)C/C(=C\CO)[C@@H]6C[C@@H]12 (stereo partly drawn)  98.7%
100. N/C(=N\OC(=O)CCC1CCCC1)c1cccc([N+](=O)[O-])c1  98.7%
101. Cc1[nH]nc2nc3c(c(OC(=O)c4ccccc4)c12)c(=O)n(C)c(=O)n3C  98.9%
102. COC(=O)N/N=C/c1c[n+]([O-])c2ccccc2[n+]1[O-]  98.9%
103. Cc1ccc(-c2noc(-c3cc4ccccc4oc3=O)n2)cc1  99.3%
104. CCn1c(SCC(=O)Nc2ccc3c(c2)oc2ccccc23)nnc1-c1ccc(N)cc1  99.5%
105. O=C(NCC1CC1)c1cc([N+](=O)[O-])cc([N+](=O)[O-])c1  99.8%
106. Cc1nn(-c2ccccn2)c2c1-c1nc(N3CCOCC3)ncc1CC2  99.9%
107. C=CCN1CC[C@]23c4c5ccc(O)c4O[C@H]2/C(=N/NC(=O)c2ccccc2)CC[C@@]3(O)[C@H]1C5  100%
108. O=C(COC(=O)C1CC2CCCC(C1)C2=O)NNC(=O)c1ccccc1F (stereo not drawn)  101%
109. COCCOC(=O)c1ccc(NC(=O)COc2ccc([N+](=O)[O-])cc2)cc1  101%
110. CCOC(=O)C1=C(C)Nc2nc(SCC(=O)OC)nn2C1c1cc(F)cc(F)c1 (stereo not drawn)  101%
111. O=C(CSc1nnc(-c2cccs2)o1)NCC1CN(Cc2ccccc2)CCO1 (stereo not drawn)  101%
112. COc1ccc(C(C)=O)cc1COC(=O)c1ccc2ccccc2n1  101%
113. CCC(=O)c1coc2ccc(O)cc12  102%
114. Cc1cccc(C(=O)OCC(=O)N2CCc3ccccc3C2)c1O  102%
115. O=C(O)C1CC=CCC1C(=O)NNc1ccccc1 (stereo not drawn)  102%
116. O=c1[nH][nH]cc1C=Nc1ccc(Oc2ccccc2)cc1  102%
117. O=C(CCN1C(=O)/C(=C/c2ccccc2)SC1=S)Nc1ccccn1  102%
118. N[C@@H](CCl)C(=O)O  107%
